In PubChem BioAssay (NCATS):
Records with an inconclusive call do not appear. Where a call stands in place of a potency, no number is given. Active and inactive are the calls of the source. Calls follow the shape of the dose curve; as a rule, active = well fitted curve in the direction sought with a large enough effect; inconclusive = small, poorly fitted or top-dose-only effect, or another doubt; inactive = no such curve, though single readings can be large; an effect the other way counts as inactive or inconclusive.

Experiments:
[1] = biological target: Cellular tumor antigen p53 (Homo sapiens) (UniProt P04637); assay: Primary qHTS for small molecule compounds that upregulate eGFP-tagged delta133p53alpha (in N-terminal) cells. (AID 2060322); settings: NCI-H358 eGFP-delta133p53alpha fluorescence, 24 h; activation: active compounds read high; also: nearly all actives have a fitted effect of over 75% in size; also: potency is read from the fitted curve at half-maximal effect
Chain of Cellular tumor antigen p53 (Homo sapiens) (P04637 whole entry, looked up): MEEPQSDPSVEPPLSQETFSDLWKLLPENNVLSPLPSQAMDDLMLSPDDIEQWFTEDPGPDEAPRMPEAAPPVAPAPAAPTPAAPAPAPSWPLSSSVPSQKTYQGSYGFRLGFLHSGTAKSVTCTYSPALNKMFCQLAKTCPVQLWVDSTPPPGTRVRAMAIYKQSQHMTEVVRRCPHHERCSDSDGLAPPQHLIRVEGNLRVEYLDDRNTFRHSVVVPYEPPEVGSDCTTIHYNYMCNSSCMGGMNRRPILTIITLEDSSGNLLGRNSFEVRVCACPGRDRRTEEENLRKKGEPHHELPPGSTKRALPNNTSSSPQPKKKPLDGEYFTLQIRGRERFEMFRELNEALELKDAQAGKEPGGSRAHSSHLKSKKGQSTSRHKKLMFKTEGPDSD
Summary of the method: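 NCI-H358 cells pre-induced 24 h with 10 ng/ml doxycycline to express N-terminal eGFP-delta133p53alpha, then dosed 24 h at 37C without doxycycline; fixed, Hoechst-stained, GFP intensity by laser scanning cytometry, normalized to DMSO (0%) and 57.5 uM 5-azacytidine (100%).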

[2] = biological target: Aldehyde dehydrogenase, mitochondrial (Homo sapiens) (UniProt P05091); assay: qHTS for Inhibitors of the Aldehyde Dehydrogenase Family (ALDH2) Primary screen (AID 2061308); settings: ALDH2 enzyme inhibition qHTS, 1536-well; series mostly up to 56 µM; also: nearly all actives have a fitted effect of over 55% in size
[3] = biological target: Retinaldehyde dehydrogenase 3 (Homo sapiens) (UniProt P47895); assay: qHTS for Inhibitors of the Aldehyde Dehydrogenase Family (ALDH1A3) Primary screen (AID 2061315); settings: ALDH inhibition qHTS; series mostly up to 56 µM

Row | SMILES | activation [1] | Potency [2] | Potency [3] | activity change, negative = inhibition [2] | activity change, negative = inhibition [3] | Potency [1]
1 | C=C1C[C@]2(O)[C@@]3(C)CCC(=O)C(C)(C)C3=C(O)C(=O)[C@@]2(C)[C@@H]2C(=O)O[C@@](C)(C(=O)OC)C(=O)[C@@]12C | -4.58% (inactive) | inactive | inactive |  |  | 
2 | C=CC(C)(O)CC/C=C(\C)C(=O)O[C@H]1[C@H](O)[C@@H](CO)O[C@@H](OC(=O)[C@]23CCC(C)(C)CC2C2=CCC4[C@@]5(C)CC[C@H](O[C@@H]6O[C@H](CO[C@@H]7OC[C@H](O)[C@H](O)[C@H]7O[C@@H]7OC[C@@H](O)[C@H](O)[C@H]7O)[C@@H](O)[C@H](O)[C@H]6O)C(C)(C)C5CC[C@@]4(C)[C@]2(C)CC3)[C@@H]1OC1OC(C)C(O[C@@H]2OC[C@@H](O)[C@H](O[C@@H]3OC[C@@H](O)[C@H](O)[C@H]3O)[C@H]2O)C(O)C1O (some centres undefined) | -6.87% (inactive) |  |  | 12% [at 11.2 µM] (inactive) | 3.26% [at 11.2 µM] (inactive) | 
3 | C=C(C)[C@@]12O[C@@H]1[C@@]1(C)C(=C[C@H]2O)CC[C@@H](O)[C@@H]1C | 8.4% (inactive) | inactive | inactive |  |  | 
4 | CO/C1=C\C(C)=C\[C@@H](C)[C@@H](O)[C@@H](C)C/C(C)=C/C=C/[C@H](OC)[C@@H]([C@@H](C)[C@@H](O)[C@H](C)[C@@]2(O)C[C@@H](O)[C@H](C)[C@@H](C(C)C)O2)OC1=O | 13% (inactive) | inactive | inactive |  |  | 
5 | C[C@]12CCC(=O)C=C1CC[C@@H]1[C@@H]2[C@@H](O)C[C@]2(C)C(=O)CC[C@@H]12 | 11% (inactive) | inactive | inactive |  |  | 
6 | CC(CCc1ccc(O)cc1)O[C@@H]1O[C@H](CO[C@H]2OC[C@](O)(CO)[C@H]2O)[C@@H](O)[C@H](O)[C@H]1O (some centres undefined) | 2.29% (inactive) | inactive | inactive |  |  | 
7 | C/C=C(\C)C(=O)O[C@H]1[C@H](OC(C)=O)[C@]2(CO)[C@H](O)[C@H](O)[C@]3(C)C(=CCC4[C@@]5(C)CC[C@H](O[C@@H]6O[C@H](C(=O)O)[C@@H](O)[C@H](O[C@@H]7OC[C@H](O)[C@H](O[C@@H]8OC[C@H](O)[C@H](O)[C@H]8O)[C@H]7O)[C@H]6O[C@@H]6O[C@H](CO)[C@@H](O)[C@H](O)[C@H]6O)C(C)(C)C5CC[C@]43C)[C@@H]2CC1(C)C (some centres undefined) | -3.05% (inactive) |  |  | 1.02% [at 11.2 µM] (inactive) | 2.55% [at 11.2 µM] (inactive) | 
8 | C[C@]12CC[C@H]3[C@@H]([C@H](O)CC4=CC(=O)CC[C@@]43C)[C@@H]1CC[C@@H]2O | -2.33% (inactive) | inactive | inactive |  |  | 
9 | C[C@]12CC[C@H](O)C[C@@H]1CC[C@@H]1[C@@H]2CC[C@]2(C)[C@@H](C3=CC(=O)OC3)CC[C@]12O | 7.63% (inactive) | inactive | inactive |  |  | 
10 | CO[C@H]1C[C@H](O[C@H]2CC[C@@]3(C)C(=CCC4C3CC[C@]3(C)[C@@H](C5=CC(=O)OC5)CC[C@]43O)C2)O[C@@H](C)[C@@H]1O[C@@H]1O[C@H](CO[C@@H]2O[C@H](CO)[C@@H](O)[C@H](O)[C@H]2O)[C@@H](O)[C@H](O)[C@H]1O (some centres undefined) | 0% (inactive) | inactive | inactive |  |  | 
11 | CC(=O)O[C@H]1C[C@@H](OC(C)=O)C(C)(C)C2C[C@@H](O)[C@]3(C)C(CC[C@@]4(C)[C@H](C5=CC(=O)OC5O)C[C@H]5O[C@]543)[C@]21C (some centres undefined) | -6.87% (inactive) | inactive | inactive |  |  | 
12 | Cc1c(N2C(=O)[C@@H]3[C@H](O)CCN3C2=O)ccc(C#N)c1Cl | 3.82% (inactive) | inactive | inactive |  |  | 
13 | CCOC(=O)c1ccnc2cc(C(OCCN3CCCCC3)c3ccccc3Cl)sc12 (centres undefined) | -5.67% (inactive) | inactive | inactive |  |  | 
14 | C=C[C@H]1CN2CC[C@H]1C[C@@H]2[C@@H](O)c1ccnc2ccccc12 | 3.57% (inactive) | inactive | inactive |  |  | 
15 | CCOC(=O)c1ncn2c1CN(C)C(=O)c1c(I)cccc1-2 | 7.67% (inactive) | inactive | inactive |  |  | 
16 | CC1=CC2OC3[C@H](O)C[C@@](C)([C@]34CO4)[C@@]2(CO)[C@H](O)C1=O (some centres undefined) |  | inactive | inactive |  |  | 23.9 µM (active)
17 | CCN1CC2(COC)C3[C@@H](OC)C4C1C3(C1C[C@]3(O)[C@H](OC(=O)c5ccccc5)C1[C@]4(OC(C)=O)[C@@H](O)[C@@H]3OC)[C@H](OC)C[C@H]2O (some centres undefined) | 8.33% (inactive) | inactive | inactive |  |  | 
18 | C=C1CC[C@H]2[C@@H](/C=C(\C)C(=O)[C@@]3(OC(C)=O)C[C@H](C)[C@H](OC(=O)c4ccccc4)[C@@H]3[C@H]1OC(C)=O)C2(C)C | -11.5% (inactive) | inactive | inactive |  |  | 
19 | CCC1CN2CCc3cc(OC)c(OC)cc3C2CC1CC1=NCCc2cc(O)c(OC)cc21 (centres undefined) | 23.2% (inactive) | inactive | inactive |  |  | 
20 | CC(O)(c1ccccc1)C(Cc1ccc(Cl)cc1)n1cncn1 (centres undefined) | -8.59% (inactive) | inactive | inactive |  |  | 
21 | COC(=O)C1(C)CCC(O)C2(C)c3c(O)cc(C(C)C)cc3C(O)C(OC(C)=O)C12 (centres undefined) | -9.16% (inactive) | inactive | inactive |  |  | 
22 | CCCCCn1cc(C(=O)c2cccc3ccccc23)c2ccccc21 | 20.5% (inactive) | inactive | inactive |  |  | 
23 | CC1CCCC(O)CC(=O)Cc2cc(O)cc(O)c2C(=O)O1 (centres undefined) | 7.63% (inactive) | inactive | inactive |  |  | 
24 | CC[C@@H](C)[C@H]1C(=O)O[C@H](C(C)C)C(=O)N(C)[C@@H]([C@@H](C)CC)C(=O)O[C@H](C(C)C)C(=O)N(C)[C@@H]([C@H](C)CC)C(=O)O[C@H](C(C)C)C(=O)N1C | 9.82% (inactive) | inactive | inactive |  |  | 

Row | SMILES | activation [1] | Potency [2] | Potency [3] | activity change, negative = inhibition [2] | activity change, negative = inhibition [3] | Potency [1]
25 | CN1[C@H]2C[C@H](OC(=O)[C@H](CO)c3ccccc3)C[C@@H]1[C@@H](O)C2 | 1.67% (inactive) | inactive | inactive |  |  | 
26 | CC1CCCCCC(=O)c2c(O)cc(O)cc2CC(=O)O1 (centres undefined) | -18.3% (inactive) | inactive | inactive |  |  | 
27 | CCCCC1C(=O)NC(=O)N(C2CCCCC2)C1=O (centres undefined) | 17% (inactive) | inactive | inactive |  |  | 
28 | Fc1cc(F)c2c(c1)[C@H]1C=CC[C@H]1C(c1cccnc1)N2 (some centres undefined) | 2.39% (inactive) | inactive | inactive |  |  | 
29 | c1ccc([C@@H]2C[C@H]2NC2CCNCC2)cc1 | 13.8% (inactive) | inactive | inactive |  |  | 
30 | O=C(N[C@H]1CN2CCC1CC2)c1cc2cccc(Cl)c2s1 | 38.7% (inactive) | inactive | inactive |  |  | 
31 | CC(C)C1(OO)C=C2C(=O)CC3C(C)(C(=O)O)CCCC3(C)C2CC1 (centres undefined) | 11.5% (inactive) | inactive | inactive |  |  | 
32 | COc1cc(O)c2c(c1)/C=C/C[C@@H](O)[C@@H](O)C(=O)CCC[C@H](C)OC2=O | -12.2% (inactive) | inactive | inactive |  |  | 
33 | C=C(CO)C(=O)O[C@H]1C/C(C)=C/CC/C(CO)=C/[C@H]2OC(=O)C(=C)[C@H]12 | -16.8% (inactive) | inactive | inactive |  |  | 
34 | C=CC(C)(C)C12C=C(O)C(=O)N3/C(=C\c4cnc[nH]4)C(=O)NC31N(OC)c1ccccc12 (centres undefined) |  | inactive | inactive |  |  | 4.65 µM (active)
35 | Cc1ccc(Cn2nc(C(=O)N[C@@H]3C(C)(C)[C@@H]4CC[C@@]3(C)C4)cc2-c2ccc(Cl)c(C)c2)cc1 | -9.82% (inactive) | inactive | inactive |  |  | 
36 | COC1C=CC23c4cc5c(cc4COC2(O)CN(C)C3C1)OCO5 (centres undefined) | -5.36% (inactive) | inactive | inactive |  |  | 
37 | CC[C@H]1CN2CC[C@H]1C[C@@H]2[C@@H](O)c1ccnc2ccc(OC)cc12 | 17.9% (inactive) | inactive | inactive |  |  | 
38 | COC1CC(OC2CCC3(C)C(=CCC4C3CCC3(C)C(C(C)OC5OC(COC6OC(CO)C(O)C(O)C6O)C(O)C(O)C5O)CCC43O)C2)OC(C)C1OC1OC(C)C(O)C(OC)C1O (centres undefined) | 5.34% (inactive) | inactive | inactive |  |  | 
39 | COC(=O)[C@@]12C(=O)C(C)C(=O)[C@]1(C)C(C)=C[C@H]1[C@]3(C=O)CC[C@H](OC(C)=O)C(C)(C)[C@H]3CC[C@@]12C (some centres undefined) | 19.1% (inactive) | inactive | inactive |  |  | 
40 | CCC1NC(=O)C2C(Cl)C(Cl)CN2C(=O)C(C(C)O)NC(=O)CC(c2ccccc2)NC(=O)C(CO)NC1=O (centres undefined) | 8.93% (inactive) | inactive | inactive |  |  | 
41 | C[C@]12CC[C@@H](O)C[C@H]1CC[C@@H]1[C@@H]2CC[C@]2(C)C(=O)CC[C@@H]12 | 3.67% (inactive) | inactive | inactive |  |  | 
42 | CC(C)(O)/C=C/C(=O)[C@](C)(O)[C@H]1[C@H](O)C[C@@]2(C)[C@@H]3CC=C4[C@@H](C[C@H](O)C(=O)C4(C)C)[C@]3(C)C(=O)C[C@]12C |  | inactive | inactive |  |  | 4.65 µM (active)
43 | CCC1C2CC3C4N(C)c5ccccc5C45CC(C2C5O)N3C1O (centres undefined) | 9.82% (inactive) | inactive | inactive |  |  | 
44 | CN1C(=O)c2ccccc2NC(=O)[C@]12O[C@@H]2c1ccccc1 | -0.763% (inactive) | inactive | inactive |  |  | 
45 | COc1ccc(CN(C(=O)[C@@H](N)Cc2c(C)cc(C(N)=O)cc2C)[C@@H](C)c2ncc(-c3ccccc3)[nH]2)cc1C(=O)O | 12.3% (inactive) | inactive | inactive |  |  | 
46 | C=C(C)[C@H]1O[C@H]2CC[C@@]3(C)[C@@](O)(CC[C@H]4[C@@H]5OC(C)(C)[C@H]6C[C@@H]7C(=C)Cc8c(Cl)cc9[nH]c(c5c9c8[C@@]76O)[C@@]43C)[C@]23O[C@@H]3[C@H]1O | -8.93% (inactive) | inactive | inactive |  |  | 
47 | CC1=CC2/C=C(\C)CCC(O)C3OC(C)(C)OC3CC(=O)OC23C(=O)NC(CC(C)C)C3C1C (centres undefined) | 6.87% (inactive) | inactive | inactive |  |  | 
48 | C/C=C1/CN2CC[C@]34C(=Nc5ccccc53)[C@@H]2C[C@@H]1[C@H]4C(=O)OC | 17.9% (inactive) | inactive | inactive |  |  | 
